These results are taken from PubChem BioAssay AID1745845 (National Center for Advancing Translational Sciences (NCATS), 2022).

Screen size: about 360,000 compounds; about 2,600 (0.72%) were called active. Another 5% or so got no clear call; they are omitted. The call rests on the fitted dose curve; in most records, active means well fitted inhibition curve with a large enough effect; inconclusive means small, poorly fitted or top-dose-only effect; inactive means no such curve, though single readings can be large or run the other way. The list comes from a sample in which actives are over-represented; it also holds similar structures and randomly drawn compounds. A call without a number means that no potency is given here.
Potency means the concentration at half of the fitted maximal effect.

A short description of this assay: Primary qHTS for Inhibitors of ATXN expression. Further: nearly all actives have a fitted effect of over 55% in size. Conditions: HEK-293 ATXN2-luciferase reporter, luminescence, 24 h; series mostly up to 57 µM. An outline of the steps:
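ATXN2-luciferase reporter cells (luciferase flanked by upstream and downstream ATXN2 gene portions) were treated 24 h at 37 °C with compounds at up to 57 uM. SteadyGlo luminescence gave expression; GF-AFC fluorescence gave viability.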
In general terms: In qHTS, concentration-response curves come from the screen itself.
Turning to `CCN(CC)CCNC(=O)c1cc(S(C)(=O)=O)ccc1OC`, the Potency entry was “inactive”.

In the case of `CC(=O)Nc1ccc(Nc2c3ccccc3nc3ccccc23)cc1`, the Potency was 2.51 µM (active).

As to `O=C(NCc1ccccc1)C1CCN(S(=O)(=O)c2ccc3[nH]c(=O)ccc3c2)CC1`, the Potency entry is “inactive”.

On to `Cc1ccc(NC(=O)C(Cc2ccccc2)NS(=O)(=O)c2ccc3c(c2)oc(=O)n3C)cc1C` (configuration not stated), for which the Potency result was “inactive”.

For `COc1ccc(-c2cc(NC=O)c3ncc(-c4ccccc4)n3c2)cc1OC`, the Potency result was “inactive”.

For the compound `CCOc1cccc2c1N[C@@H](c1ccc(C(=O)O)cc1)[C@H]1CC=C[C@@H]21`, the Potency entry was “inactive”.

For the compound `CC(=O)O[C@]1(C(C)=O)CC[C@@H]2[C@@H]3C[C@H](C)C4=CC(=O)CC[C@]4(C)[C@H]3CC[C@@]21C`, the Potency entry was “inactive”.

For `O=C(NNc1c2ccccc2nc2ccccc12)c1cc2ccccc2cc1O`, the Potency entry is “inactive”.

With `COc1ccc(-c2nnc(SCC(=O)Nc3ccccc3C)o2)cc1OC`, the Potency entry was “inactive”.

For the compound `Clc1cccc(-n2ncc3c(NCCc4ccccc4)ncnc32)c1`, the Potency result was “inactive”.

Take `COc1cccc(-c2nc(S(=O)(=O)c3ccc(C)cc3)c(NCc3ccccc3)o2)c1`: the Potency entry was “inactive”.

On to `O=C(Nc1nnc(-c2ccccc2F)s1)c1ccccc1F`, for which the Potency entry was “inactive”.

On to `CCc1ccc(C=C2SC(=S)NC2=O)cc1`, for which the Potency entry is “inactive”.

For the compound `COc1cccc(NC(=O)c2ccc3nc(CCc4ccccc4)oc3c2)c1`, the Potency result was “inactive”.

For the compound `COC(=O)c1cc(OC)ccc1-c1ccc(OC)cc1`, the Potency entry was “inactive”.

Consider `COC(=O)c1nc(NC(=O)c2ccccc2)n[nH]1`, for which the Potency result was “inactive”.

Regarding `CN1CC[C@H](c2c(O)cc(O)c3c(=O)cc(-c4ccccc4Cl)oc23)[C@H](O)C1`, the Potency is 31.6 µM (active).

Regarding `CCS(=O)(=O)N1CCc2cc(C(=O)NCc3ccc(OC)cc3)ccc21`, the Potency entry was “inactive”.

Turning to `CC(=O)c1ccc(-c2cnc3c(NC=O)cc(-c4cccc(NS(C)(=O)=O)c4)cn23)cc1`, the Potency result was “inactive”.

For the compound `NC(=O)C1CCN(C(=O)c2cccc(NC(=O)c3nsc4ccccc34)c2)CC1`, the Potency result was “inactive”.

As for `COCOCCn1cc(CN2CCS(=O)(=O)N(Cc3ccc(-c4cccc(N(C)C)c4)cc3)C(CC(C)C)C2=O)nn1` (configuration not stated), the Potency entry is “inactive”.

For the compound `CCc1ccc(NC(=O)c2sc3nc4c(cc3c2N)CN(CC)CC4)cc1`, the Potency result was “inactive”.

For the compound `Cc1ccc(S(=O)(=O)c2nc(-c3cccs3)oc2NCc2cccnc2)cc1`, the Potency result is “inactive”.

For `CCCCOCCOC(=O)c1cccnc1`, the Potency entry was “inactive”.

Take `Cc1ccc(NC(=O)c2cccc(S(=O)(=O)N3CCCc4ccccc43)c2)nc1`: the Potency entry is “inactive”.

With `Cc1ccc(C(=O)Nc2cccc(C(F)(F)F)c2)cc1Nc1nc(-c2cccnc2)nc2c1cnn2C`, the Potency is 24.3 µM (active).

As to `O=C(Nc1cccc(-c2cccc(Cl)c2)c1)C1CCN(C2CCC2)CC1`, the Potency was 28.2 µM (active).

In the case of `c1cncc(CN2CCC(n3ncc4c(N5CCOCC5)nc(-c5ccc6[nH]ccc6c5)nc43)CC2)c1`, the Potency is 21.7 µM (active).

As for `COC(=O)Nc1nc2ccc(C(=O)C3CC3)cc2[nH]1`, the Potency entry was “inactive”.

With `N=C1C(c2nc3ccccc3s2)=C(O)CN1NC(=O)c1ccc([N+](=O)[O-])cc1`, the Potency result was “inactive”.

Consider `CC(C)(c1ccccc1)c1ccc(OCCN2CCCC2)cc1`, for which the Potency result is “inactive”.

With `O=C(NCc1ccc(F)cc1)c1ccc2nc(N3CCCCC3)sc2c1`, the Potency entry is “inactive”.

On to `CO[C@@H]1[C@@H](O)[C@H](O)[C@@H](n2c3c(Cl)cccc3c3c4c(c5c6cccc(Cl)c6[nH]c5c32)C(=O)NC4=O)O[C@@H]1CO`, for which the Potency was 0.273 µM (active).

As to `Cc1cccc(N2CCN(C(=O)c3ccc4c(c3)CCN4S(=O)(=O)c3ccccc3)CC2)c1C`, the Potency entry is “inactive”.

As to `COc1cc(NS(=O)(=O)c2cccs2)cc(OC)c1`, the Potency entry is “inactive”.

For `CCOc1ccccc1CNC(=O)c1ccc(-n2c(C)cc3c2CCC(C)C3)cc1` (configuration not stated), the Potency result is “inactive”.

On to `CC(C)(C)c1ccc(Oc2ccc(N)cc2)cc1`, for which the Potency was 2.82 µM (active).

In the case of `COc1ccc(Cn2ccc3nc(C)c(C(=O)Nc4ccc(C)c(F)c4)cc3c2=O)cc1`, the Potency entry was “inactive”.

`COc1cc(/C=C/C(N)=O)cc(OC)c1OC`: the Potency result was “inactive”.

In the case of `COc1ccccc1CNC(=O)c1ccc(NC(=O)N2CC(C)Sc3ccccc32)cc1` (configuration not stated), the Potency entry is “inactive”.

As for `CC(C)Oc1ccc(CN2CCC(n3nccc3NC(=O)c3cccnc3)CC2)cc1`, the Potency result is “inactive”.

For the compound `O=C(Nc1ccnn1C1CCN(Cc2cccc(OCCO)c2)CC1)C1CCCC1`, the Potency result is “inactive”.

As for `CCOc1ccc(NC(=O)Cn2c(C)ccc(C#N)c2=O)cc1`, the Potency entry was “inactive”.

In the case of `C/C(=N\NC(=O)c1ccccc1F)c1ccccn1`, the Potency is 3.98 µM (active).

Take `O=C(O)c1cc([N+](=O)[O-])c(Nc2cccc3ccccc23)c([N+](=O)[O-])c1`: the Potency result is “inactive”.

`N#C/C=C/N1CCN(Cc2ccc3c(c2)OCO3)CC1`: the Potency entry was “inactive”.

Turning to `Cc1cc2c(cc1C)C(c1cccc(OC(C)C)c1)CC(=O)N2` (configuration not stated), the Potency entry was “inactive”.

For `CC(=O)c1cccc(-c2cnc3c(NC=O)cc(-c4ccc(N(C)C)cc4)cn23)c1`, the Potency result was “inactive”.

As for `Cc1cc(C)cc(Nc2ncnc3onc(-c4ccc(F)cc4)c23)c1`, the Potency result was “inactive”.

Turning to `CC1(C)[C@H](O[C@H]2O[C@H](C(=O)O)[C@@H](O)[C@H](O)[C@H]2O[C@@H]2O[C@H](C(=O)O)[C@@H](O)[C@H](O)[C@H]2O)CC[C@@]2(C)[C@H]1CC[C@]1(C)[C@H]2C(=O)C=C2[C@H]3C[C@@](C)(C(=O)O)CC[C@]3(C)CC[C@]21C`, the Potency result was “inactive”.

For the compound `Cc1oc2ccc(O)c(CN3CCOCC3)c2c1C(=O)Nc1cccc(Cl)c1C`, the Potency result was “inactive”.

Turning to `CCCCN1CC(COCc2ccccc2)OCCS1(=O)=O` (configuration not stated), the Potency entry is “inactive”.

For the compound `CCCn1c2ccccc2c2cnn(CC(=O)NCCCN3CCCCC3CC)c(=O)c21` (configuration not stated), the Potency entry was “inactive”.

As to `Cc1cc(O)ccc1-c1cc(C(=O)NCc2cc(C(F)(F)F)cc(C(F)(F)F)c2)[nH]n1`, the Potency result was “inactive”.

For `CC(=O)NC(c1cccs1)c1cc(Br)c2cccnc2c1O` (configuration not stated), the Potency was 5.01 µM (active).

With `COc1ccc(CCNC(=O)CCCn2c(=O)c3ccccc3n(Cc3ccc(C)cc3)c2=O)cc1OC`, the Potency result is “inactive”.

As for `CCOc1ccc(Nc2oc(/C=C/c3ccc(F)cc3)nc2C#N)cc1`, the Potency result was “inactive”.

In the case of `CC=C(C(=CC)c1ccc(O)cc1)c1ccc(O)cc1`, the Potency result was “inactive”.

On to `O=C(CSc1oc(-c2ccco2)nc1S(=O)(=O)c1ccc(Cl)cc1)c1ccccc1`, for which the Potency entry is “inactive”.

Consider `O=C(Nc1ccc2oc(-c3ccc(O)c(Br)c3)nc2c1)c1cc2ccccc2o1`, for which the Potency result is “inactive”.

On to `CCOC(=O)/C(=N\Nc1ccccc1[N+](=O)[O-])c1csc(Nc2ccccc2)n1`, for which the activity change, negative = inhibition was -8.65% [at 11.3 µM] (inactive).

In the case of `CN(O)C(=S)c1ccccc1`, the Potency is 3.98 µM (active).

For `O=C(NCCCn1ccnc1)c1ccccc1F`, the Potency entry is “inactive”.

For the compound `O=C(CSc1nc2c(c(=O)[nH]1)CN(Cc1ccc3c(c1)OCO3)CC2)Nc1cc(F)ccc1F`, the Potency entry is “inactive”.

Consider `CC(C)c1ccc(NC(=O)c2ccc(Cn3nc(N4CCN(c5ccccc5)CC4)ccc3=O)o2)cc1`, for which the Potency entry was “inactive”.

Take `Cc1ccc2nc(-c3ccco3)c(Cc3cccc(Cl)c3)n2c1`: the Potency result was “inactive”.

Consider `CC1=NNC(=O)C1CCC(=O)N/N=C(\C)c1ccc(Cl)cc1` (configuration not stated), for which the Potency result was “inactive”.

For `O=C(CSc1ncn[nH]1)Nc1ccc(Br)cc1Br`, the Potency entry is “inactive”.

Consider `CC(Oc1ccc(Br)cc1)C(=O)NC1CCCCCC1` (configuration not stated), for which the Potency entry was “inactive”.

For the compound `CCN(CC)c1ccc(C2C(C(N)=O)=C(C)Nc3nc(SCc4ccccc4)nn32)cc1` (configuration not stated), the Potency entry is “inactive”.

Take `COc1ccccc1OCCNCC(O)COc1cccc2[nH]c3ccccc3c12` (configuration not stated): the Potency was 28.2 µM (active).

For the compound `CCC(=O)Nc1c(C(=O)N2CCN(c3ccc(F)cc3)CC2)oc2ccccc12`, the Potency entry is “inactive”.

On to `CC(C)Cn1c(C2CC(=O)N(c3ccccc3Cl)C2)nc2ccccc21` (configuration not stated), for which the Potency entry is “inactive”.

In the case of `O=C(NCCc1ccccc1)C(=O)NCC(c1ccco1)S(=O)(=O)c1ccccc1` (configuration not stated), the Potency result is “inactive”.

In the case of `COc1ccccc1OCCCn1c(-c2ccc(Cl)cc2)nc2ccccc2c1=O`, the Potency entry is “inactive”.

On to `Cc1nnc(SCc2cc(=O)c3cc(F)ccc3[nH]2)n1C`, for which the Potency result was “inactive”.

Regarding `Cn1c(=O)nc2n(-c3ccc(Br)cc3)c3cccc(Cl)c3cc-2c1=O`, the Potency result is “inactive”.

On to `CC1=CC(C)(C)Nc2ccc(OC(=O)CN3C(=O)C4CCCCC4C3=O)cc21` (configuration not stated), for which the Potency was 31.6 µM (active).

With `CCOC(=O)C1=C(c2ccc(OC)cc2)C(=O)c2ccccc2C1=O`, the Potency is 5.01 µM (active).

Regarding `COC(=O)[C@]12CCCCC=C1N(CCC1=CCCCC1)C(=O)[C@H](CC(=O)NCC1CCCCC1)C2`, the Potency entry is “inactive”.

Take `Cc1oc2ccc(O)c(CN3CCC(C)CC3)c2c1C(=O)Nc1ccccc1`: the Potency entry was “inactive”.

On to `CCc1ccc(CNC(=O)C2CCN(c3nnc(C)c4c(C)n(-c5ccc(C)cc5)nc34)CC2)cc1`, for which the Potency was 31.6 µM (active).

With `CCOC(=O)c1c(C)oc2nc(C)nc(Nc3ccc(CC)cc3)c12`, the Potency entry was “inactive”.

`CSc1nc(-c2ccccc2Cl)nc2c1Cc1c(CO)cnc(C)c1O2`: the Potency result was “inactive”.

Take `Cc1ccc(/C=N/NC(=O)C2=NNC(c3ccccc3)(c3ccccc3)C2)c(O)c1`: the Potency is 3.16 µM (active).

Turning to `CN(C)C(=O)c1cccc(-c2cnc3sc(NCc4ccc5c(c4)OCO5)nn23)c1`, the Potency result is “inactive”.

Turning to `CO[C@]1(NC(=O)CSC(F)F)C(=O)N2C(C(=O)O)=C(CSc3nnnn3CCO)CO[C@H]21`, the Potency entry was “inactive”.
